# The whole screen tested about 410,000 compounds, of which about 260 (0.063%) were called active. Where a call stands in place of a potency, no number is given. About 2% were inconclusive and are not listed. This is one part of a sample in which actives are shown more often than they occur. Calls follow the shape of the dose curve; as a rule, active = well fitted activation curve with a large enough effect; inconclusive = small, poorly fitted or top-dose-only effect; inactive = no such curve, though single readings can be large or run the other way.
# Test: qHTS for compounds that reverse cellular toxicity of Amyloid beta (A-beta) peptide in yeast: Primary Screen; also: nearly all actives have a fitted effect of over 55% in size
# Settings: yeast expressing A-beta42, growth rescue, OD600, 48 h; series mostly up to 46.1 µM
# Source text: The A-beta peptide is produced by the processing of the amyloid precursor protein (APP) by two proteases, beta and gamma secretases. […] A-beta42 is regarded as the most amyloidogenic form due to its hydrophobicity; however, precisely how A-beta42 induces neurotoxicity is unclear. To understand further this biology and its potential therapeutic implications for human neurodegenerative disease, a quantitative high-throughput screen for compounds that reverse the cellular toxicity of the A-beta peptide was developed. A yeast based screen was used because it recapitulates the salient feature of protein mis-folding disorder accurately. This cell-based phenotypic screen provides a significant, unbiased advantage by letting the compounds and models inform us which proteins or pathways are most relevant. The ideal chemical candidates would therefore have activity in both our primary yeast and secondary neuronal toxicity assays, as well as in mouse models. They will be valuable tools for dissecting diverse protein homeostasis pathologies and could potentially become the focus for future pre-clinical development. For this luminescence assay, inhibition of A-beta rescues the toxic effect in the yeast cell, resulting in increase of signals and the desired phenotype of "Activator". This screen is run against the Molecular Libraries Small Molecule Repository (MLSMR) and the NCGC Sytravon Library Collection.
# NIH Chemical Genomics Center [NCGC]
# NIH Molecular Libraries Probe Centers Network [MLPCN]
# Assay Submitter (PI): Susan Lindquist, Whitehead Institute, Massachusetts Institute of Technology
# [1] Vassar R,et al (1999). Beta-secretase cleavage of Alzheimer's amyloid precursor protein by the transmembrane aspartic protease BACE. Science. 286: 735-741.
# [2] Yan R, et al (1999). Membrane-anchored aspartyl protease with Alzheimer's disease beta-secretase activity. Nature. 402: 533-536.
# Two and a half microliter / well of yeast growth medium were dispensed in a 1536 assay plate. Compounds were pinned using the Kalypsys robotic system followed by addition of 2.5 uL / well yeast solution. The assay plates were incubated at 30 C. After 48 hr, the absorbance signal at 600 nm was obtained using the PerkinElmer ViewLux plate reader to assess yeast growth. The data was normalized to the positive control of an equimolar mixture of ferric chloride (FeCl3) and clioquinol and to the negative control DMSO.
# Potency is read from the fitted curve at half-maximal effect.
row,Structure (SMILES),Potency
1,COC(=O)c1ccc(C2C(C(=O)Nc3ccccc3)=C(C)Nc3nc4ccccc4n32)cc1 (stereo not given),inactive
2,Cc1ccc(Cl)cc1NC(=O)COC(=O)CC(C)(C)C,inactive
3,CCOc1ccc(CNC(=O)C2CCN(c3nnc(-n4cccc4CNc4ccc(C)cc4)s3)CC2)cc1OC,inactive
4,COc1ccc(-c2cc(NCc3ccc(F)cc3)n3cnnc3n2)cc1,inactive
5,CCOC(=O)c1cccc(NC(=O)C(Cc2ccccc2)NS(=O)(=O)c2cccc3nsnc23)c1 (stereo not given),inactive
6,Cc1ccc(C)c(N2CCN(CCCNC(=O)Nc3ccc(Cl)cc3)CC2)c1,inactive
7,CCN1C(=O)[C@H]2[C@@H](c3ccc(C(F)(F)F)cc3)N[C@]3(CCCN(Cc4ccc(Br)cc4)C3=O)[C@H]2C1=O,inactive
8,Cc1ccc(C)c(Cn2c(=O)n(CCC(=O)NCc3ccc4c(c3)OCO4)c(=O)c3sccc32)c1,inactive
9,COc1ccc(OC)c(-n2nnc3c(sc4nc(C)c(Br)c(C)c43)c2=O)c1,inactive
10,CCCNc1ncnc2c1c(-c1ccccc1)cn2-c1ccc(OCC)cc1,inactive
11,Cc1nnc(N2CCC(C(=O)Nc3ccc(F)cc3)CC2)c2nn(-c3ccc(Cl)cc3)c(C)c12,inactive
12,Cc1ccc(C)c(Nc2nnc(-c3ccc(C)c(S(=O)(=O)N4CCCCC4)c3)c3ccccc23)c1,inactive
13,Cc1ccc(-c2nc3ccccn3c2Nc2c(C)cccc2C)o1,inactive
14,COc1ccc(NC(=O)NC(C)c2c(-n3cccc3)sc(C)c2C)cc1OC (stereo not given),inactive
15,Cc1ccc2sc(N(Cc3cccnc3)C(=O)C3COc4ccccc4O3)nc2c1C (stereo not given),inactive
16,CCOC(=O)c1ccc(NC(=O)c2c(NCc3cccc(OC)c3)sc3c2CCC3)cc1,inactive
17,Cc1ccc([C@H]2N[C@]3(CCCN(Cc4ccccc4)C3=O)[C@H]3C(=O)N(Cc4ccccc4)C(=O)[C@@H]23)cc1,inactive
18,CCCCNC(=O)C1CCCN(c2nnc(C)c3c(C)n(-c4ccc(Cl)cc4)nc23)C1 (stereo not given),inactive
19,COc1cccc(CNCc2c(C(=O)O)n(Cc3ccc(C)cc3)c3cc(C)ccc23)c1OC,inactive
20,COc1ccc(OC)c(-c2noc(N3CCN(c4cc(Cl)ccc4C)CC3)n2)c1,inactive

row,Structure (SMILES),Potency
1,CCN(CCCNC(=O)c1ccc(Sc2ccc(C)cc2)c(NC(C)=O)c1)c1cccc(C)c1,inactive
2,COCCNC(=O)CSc1nc(-c2ccccc2)[nH]c1-c1ccc(C)cc1,inactive
3,O=C(CSc1oc(-c2ccccc2)nc1S(=O)(=O)c1ccc(Br)cc1)NC1CCCCC1,inactive
4,FC(F)(F)c1ccccc1Cc1c(-c2ccccc2)nc2c3ccccc3ccn12,12.6 µM (active)
5,CCS(=O)(=O)N1CCC(n2c(C)nc3cccnc32)CC1,inactive
6,COc1cccc(CN2CCc3nc(SCC(=O)Nc4ccccc4)[nH]c(=O)c3C2)c1,inactive
7,Cc1cccc(N(C)C(=O)CS(=O)(=O)c2cccc3nsnc23)c1,inactive
8,CCOCCCn1c(SCC(=O)Nc2ccc(CC)cc2)nc2ccccc2c1=O,inactive
9,Cc1cc(=O)c2cc(C(=O)Nc3cccc(C)c3C)ccc2[nH]1,inactive
10,COc1cc2c(cc1OC)C(COc1ccc(F)cc1)N(C(=O)c1ccccc1F)CC2 (stereo not given),inactive
11,CCOC(=O)C1CCN(C(=O)CSc2c3c(nc4ccc(Cl)cc24)CCCC3)CC1,inactive
12,C=Cc1ccc(Cn2c(C(=O)OC)cc3sc(C)cc32)cc1,inactive
13,O=C(NC1CC(=O)N(c2ccccc2)C1)c1ccco1 (stereo not given),inactive
14,O=C(CSc1nccc(=O)[nH]1)Nc1ccc(N2CCOCC2)c(Cl)c1,inactive
15,COc1cccc(CNC(=O)Cn2ncn3c(cc4ccccc43)c2=O)c1,inactive
16,COc1cc(OC)cc(-c2nc3nc(C)c(CCC(=O)Nc4ccc(C)cc4)c(C)n3n2)c1,inactive
17,O=C(CNS(=O)(=O)c1cccs1)N1CCN(c2ccccc2Cl)CC1,inactive
18,COc1ccc(-n2ccn(CC(=O)Nc3ccc(C)c(C)c3)c(=O)c2=O)cc1OC,inactive
19,Cn1c(=O)c2c(ncn2CC(=O)Nc2cccc(C(F)(F)F)c2)n(C)c1=O,inactive
20,O=C(/C=C/c1ccccc1)N1CCN(Cc2cc(=O)n3nc(-c4ccccc4F)sc3n2)CC1,inactive

row,Structure (SMILES),Potency
1,COc1ccc(OC)c(CNC(=O)Cn2nc(C)c3c(C)n(-c4ccccc4)nc3c2=O)c1,inactive
2,Cc1csc2nc(COC(=O)c3ccc(NC(=O)COc4ccccc4F)cc3)cc(=O)n12,inactive
3,Cc1cccc(-n2ccnc2SCC(=O)Nc2cccc3ccccc23)c1C,inactive
4,COCCNc1ncnc2c1c(-c1ccccc1)cn2-c1ccc(C)c(Cl)c1,inactive
5,Cc1ccc2oc3c(c(=O)c2c1)C(c1ccc(O)cc1)N(Cc1ccc2c(c1)OCO2)C3=O (stereo not given),inactive
6,CCC(=O)Nc1ccccc1-c1nc2ccccc2n(CC(=O)Nc2ccc(C)c(C)c2)c1=O,inactive
7,O=C(CCn1ccc2cc(S(=O)(=O)N3CCCC3)ccc21)NCc1cccc(Cl)c1,inactive
8,CCOc1ccc(CNC(=O)c2cc(=O)[nH]c3ccc(S(=O)(=O)N4CCCCC4)cc23)cc1,inactive
9,COc1ccc(S(=O)(=O)c2cn(C)c3cc(N4CCCCC4)c(F)cc3c2=O)cc1,inactive
10,Cc1c(-c2nc(-c3ccc4c(c3)OCO4)no2)nnn1-c1ccc(Br)cc1F,inactive
11,COc1cc(-c2noc(-c3ccc(N4CCCC4)c([N+](=O)[O-])c3)n2)cc(OC)c1OC,inactive
12,Cc1cc(C)cc(-n2ccnc2SCC(=O)Nc2nc3ccccc3s2)c1,inactive
13,CCOc1ccc(CNCCSc2nnnn2C)cc1,inactive
14,CCOc1ccccc1C(=O)Nc1ccc(S(=O)(=O)N2CCCCC2c2cccnc2)cc1 (stereo not given),inactive
15,Cc1ccc(-c2cc(C(=O)Oc3ccccc3Cl)no2)cc1C,inactive
16,CCOc1ccc(CNC(=O)c2cccc(Nc3nc4ccccc4n4nnnc34)c2)cc1OC,inactive
17,Cc1ccc(CN(Cc2cccnc2)C(=S)Nc2cccc(Cl)c2C)cc1,11.2 µM (active)
18,CCCC12CN3CC(C)(CN(C1)C3c1ccccc1Cl)C2=O (stereo not given),inactive
19,CC(C)n1c(=S)[nH]c2cc(C(F)(F)F)ccc21,12.6 µM (active)
20,CC(C)CCNC(=O)CSc1nc2ccccc2nc1Cc1ccc(Cl)cc1,inactive

# Reference: PubChem BioAssay AID1347071 (National Center for Advancing Translational Sciences (NCATS), 2019)
